# Results reported in PubChem BioAssay.
# Calls of active or inactive are those of the source. Unless noted, how the calls were made is not given here.
# Legend:
# [1] = A549 cell viability effects, profiling panel, calcein-AM fluorescence, 48 h, basal (AID 1162); conditions: higher = more signal; further: test concentration not given here
# [2] = adipocyte viability effects, profiling panel, cell-based, 3T3-L1 adipocytes, calcein-AM fluorescence, 48 h, basal (AID 1163); conditions: 3T3-L1 adipocytes viability, higher = more signal; further: test concentration not given here
# [3] = HepG2 cell viability effects, profiling panel, calcein-AM fluorescence, 48 h, basal (AID 1164); conditions: higher = more signal; further: test concentration not given here
# [4] = MM1S cell viability effects, profiling panel, calcein-AM fluorescence, 48 h, basal (AID 1165); conditions: higher = more signal;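 further: viability of MM1S multiple myeloma cells under basal unstimulated conditions; test concentration not given here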
# [5] = basal RPMI8226 viability, no added stimulus, profiling panel, cell-based, calcein-AM fluorescence, 48 h, PK04 Diversity Set (AID 1166); conditions: RPMI8226 myeloma viability, higher = more signal;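 further: cells grown under basal conditions without added stimulus; test concentration not given here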
# [6] = basal HepG2 mitochondrial membrane potential changes, profiling panel, cell-based, JC-1 fluorescence, 24 h, 100 nL compound (AID 1167); conditions: higher = more signal; further: test concentration not given here
# [7] = basal 3T3-L1 adipocyte mitochondrial potential changes, profiling panel, cell-based, JC-1 fluorescence, 3T3-L1 adipocytes, 24 h, 100 nL compound (AID 1168); conditions: JC-1 mitochondrial fluorescence, higher = more signal, called active from +8 up or from −8 down; further: test concentration not given here
# [8] = basal RPMI8226 mitochondrial membrane potential changes, profiling panel, cell-based, JC-1 fluorescence, 24 h, 100 nL compound (AID 1169); conditions: RPMI8226 myeloma, JC-1 mitochondrial potential fluorescence, higher = more signal; further: test concentration not given here
# [9] = basal MM1S mitochondrial membrane potential changes, profiling panel, cell-based, JC-1 fluorescence, 24 h, 100 nL compound (AID 1170); conditions: higher = more signal; further: test concentration not given here
# [10] = A549 lung cancer cell viability effects, profiling panel, resazurin fluorescence, 24 h, PK04 Diversity Set (AID 1171); conditions: higher = more signal, called active from +8 up or from −8 down; further: test concentration not given here
# [11] = HepG2 liver cancer cell viability effects, profiling panel, resazurin fluorescence, 24 h, PK04 Diversity Set (AID 1172); conditions: higher = more signal; further: test concentration not given here
# [12] = basal S. cerevisiae growth modulation, no modifier, primary screen, OD600, strain BY4716, 24 h, basal condition (AID 1173); conditions: OD600, 24 h, higher = more signal, called active from +8 up or from −8 down
# [13] = MM1S myeloma cell viability, profiling panel, resazurin fluorescence, basal, 24 h, PK04 Diversity Set (AID 1174); conditions: higher = more signal, called active from +8 up or from −8 down;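 further: MM1S multiple myeloma cell line; test concentration not given here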
# [14] = molecular target: Dihydroorotate dehydrogenase (quinone), mitochondrial (Plasmodium falciparum (isolate 3D7)) (UniProt Q08210); experiment: PfDHODH enzyme inhibitors, primary screen, biochemical, C-terminal His tag, absorbance 600 nm (AID 1175); conditions: DCIP absorbance 600 nm, higher = more signal, called active from +8 up or from −8 down;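 further: recombinant parasite enzyme with a five histidine tag at its C terminus; test concentration not given here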
# [15] = P. aeruginosa biofilm formation inhibitors, primary screen, strain PAO1, LB-PBS medium, absorbance 600 nm (AID 1176); further: test concentration not given here; conditions: P. aeruginosa PAO1 growth/biofilm, A600, 12 h; higher = more signal
# [16] = S. cerevisiae RM11-1a growth modifiers, primary screen, strain RM11-1a, OD600, basal, 24 h (AID 1177); conditions: OD600, 24 h, higher = more signal, called active from +8 up or from −8 down;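 further: cultures grown under basal conditions with no added stressor; test concentration not given here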
# [17] = E. coli acrAB mutant growth effects, primary screen, E. coli filamentation inducers, strain DRC39, OD650, 24 h (AID 1178); conditions: higher = more signal, called active from +8 up or from −8 down;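 further: growth measured as culture turbidity by optical density at 650 nm; test concentration not given here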
# [18] = E. coli acrAB mutant growth effects, primary screen, E. coli filamentation inducers, strain DRC39, OD650, 48 h (AID 1179);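 further: screen aims at cell division blockers that make cells filament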; conditions: E. coli DRC39 delta-acrAB growth, higher = more signal, called active from +8 up or from −8 down
# [19] = RPMI8226 myeloma cell viability, profiling panel, resazurin fluorescence, basal, 24 h, PK04 Diversity Set (AID 1180); conditions: higher = more signal;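 further: RPMI8826 multiple myeloma cell line at 5000 cells per well; test concentration not given here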
# [20] = molecular target: E3 ubiquitin-protein ligase XIAP (Homo sapiens) (UniProt P98170); experiment: XIAP binders, primary screen, biophysical, small-molecule microarray, fluorescence 635 nm (AID 1181); conditions: small-molecule microarray binding, higher = more signal;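 further: score merges 667 nm emission and signal to noise over triplicate slides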
# Sequence of E3 ubiquitin-protein ligase XIAP (Homo sapiens) (P98170 whole entry, looked up): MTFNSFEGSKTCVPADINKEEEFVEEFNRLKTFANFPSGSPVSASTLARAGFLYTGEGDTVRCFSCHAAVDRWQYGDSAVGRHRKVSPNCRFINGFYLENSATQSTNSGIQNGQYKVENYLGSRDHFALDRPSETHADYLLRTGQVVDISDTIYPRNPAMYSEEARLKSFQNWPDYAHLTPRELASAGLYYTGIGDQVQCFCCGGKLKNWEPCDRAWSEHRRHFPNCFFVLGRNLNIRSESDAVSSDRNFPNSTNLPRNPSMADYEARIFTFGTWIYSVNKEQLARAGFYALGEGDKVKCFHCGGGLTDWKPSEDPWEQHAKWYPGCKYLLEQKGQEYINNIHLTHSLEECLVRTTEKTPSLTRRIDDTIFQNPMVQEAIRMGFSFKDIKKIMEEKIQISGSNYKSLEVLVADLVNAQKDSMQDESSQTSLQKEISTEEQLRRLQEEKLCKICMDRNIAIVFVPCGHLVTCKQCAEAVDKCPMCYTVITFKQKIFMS
# Sequence of Dihydroorotate dehydrogenase (quinone), mitochondrial (Plasmodium falciparum (isolate 3D7)) (Q08210 whole entry, looked up): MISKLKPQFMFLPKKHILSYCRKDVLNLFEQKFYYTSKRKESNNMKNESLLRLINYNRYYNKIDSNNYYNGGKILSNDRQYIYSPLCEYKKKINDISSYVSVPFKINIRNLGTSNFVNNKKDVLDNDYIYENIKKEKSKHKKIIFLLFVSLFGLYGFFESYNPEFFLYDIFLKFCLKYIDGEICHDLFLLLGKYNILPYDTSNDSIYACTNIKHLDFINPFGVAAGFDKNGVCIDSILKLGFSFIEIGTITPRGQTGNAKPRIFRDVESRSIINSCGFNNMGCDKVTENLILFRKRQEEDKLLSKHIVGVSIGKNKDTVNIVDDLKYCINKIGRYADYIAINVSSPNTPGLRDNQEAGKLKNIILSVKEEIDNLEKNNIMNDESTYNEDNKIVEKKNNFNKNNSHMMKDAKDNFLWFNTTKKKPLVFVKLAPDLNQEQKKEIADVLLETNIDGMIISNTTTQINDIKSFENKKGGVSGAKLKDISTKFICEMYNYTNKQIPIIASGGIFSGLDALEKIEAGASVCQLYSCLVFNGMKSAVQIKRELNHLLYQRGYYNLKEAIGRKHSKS
Compound,z-score [1],z-score [2],z-score [3],z-score [4],z-score [5],z-score [6],z-score [7],z-score [8],z-score [9],z-score [10],z-score [11],z-score [12],z-score [13],composite z-score [14],z-score [15],z-score [16],z-score [17],z-score [18],z-score [19],composite z-score [20]
CCCC=C(CCC)[C@@H](NS(=O)(=O)c1ccc(C(F)(F)F)cc1)c1ccc(-c2ccccc2)cc1,-0.91,-0.988,-0.396,-0.5,-2.65,0.285,0.33 (inactive),0.342,-1.15,2.3 (inactive),2.18,1.05 (inactive),1.14 (inactive),0.472 (inactive),-1.16 (inactive),1.41 (inactive),0.0852 (inactive),-0.839 (inactive),0.719,0.0264
COc1cc2c(cc1OC)CN(C(=O)[C@H]1[C@@H]3C(=O)O[C@@H](c4ccccc4)[C@@H](c4ccccc4)N3[C@@H](c3ccccc3OCCO)[C@]13C(=O)Nc1ccc(C#CC4(O)CCCCCC4)cc13)CC2,0.434,-0.0514,1.64,-0.988,-1.93,-0.198,0.994 (inactive),-0.812,-1.41,-0.771 (inactive),0.714,0.0302 (inactive),-0.492 (inactive),0.682 (inactive),2.63 (inactive),2.15 (inactive),0.667 (inactive),1.61 (inactive),0.248,-0.12
COc1ccc(-c2cc3c(c(-c4ccccc4)n2)[Si](C(C)C)(C(C)C)O[C@H]3c2ccccc2)cn1,0.705,-0.263,0.674,-1.48,-1.85,-1.57,-0.739 (inactive),-0.707,-0.225,1.51 (inactive),0.158,0.509 (inactive),0.117 (inactive),-0.349 (inactive),0.35 (inactive),-0.824 (inactive),0.0539 (inactive),-0.508 (inactive),0.184,0.113
CC(C)C[C@@H]1NC(=O)[C@H]2C[C@@H](C(=O)NCCCCCC[N+](C)(C)C)[C@@H](c3ccc(O)cc3)N2C1=O,-0.547,-0.304,-1.01,-0.0171,0.0824,-0.575,0.177 (inactive),-0.342,-0.958,1.09 (inactive),1.27,-0.213 (inactive),0.771 (inactive),-1.51 (inactive),-1.04 (inactive),0.817 (inactive),0.385 (inactive),0.19 (inactive),0.985,-0.176
COc1ccc(C(=O)Nc2ccc(CN3C(=O)[C@]4(O[C@H](CCn5cc(CCO)nn5)[C@@H]([Si](C)(C)c5ccc(OC)cc5)[C@@H]4C)c4ccccc43)cc2)cc1,-3.11,-0.616,-4.54,-2.68,-4.37,1.17,1.3 (inactive),-1.1,-1.8,-3.05 (inactive),-2.97,-5.51 (inactive),-6.19 (inactive),0.597 (inactive),0.307 (inactive),2.44 (inactive),1.09 (inactive),0.72 (inactive),-3.23,-0.0129
O=C1O[C@H](c2ccccc2)[C@H](c2ccccc2)N2[C@H]1[C@@H](C(=O)Nc1nc3ccccc3s1)[C@]1(C(=O)Nc3ccc(C#CC4(O)CCCCCC4)cc31)[C@H]2c1ccc(O)cc1,-0.0457,0.6,-0.0827,-2.98,-4.08,-3.62,-2.4 (inactive),-1.14,-0.676,-0.318 (inactive),-0.629,-0.945 (inactive),-1.55 (inactive),0.0022 (inactive),1.44 (inactive),-0.124 (inactive),-0.492 (inactive),-0.716 (inactive),-1.36,-0.0426
O=C1C[C@@](C(=O)NCCN2CCOCC2)(c2ccc([N+](=O)[O-])cc2)[C@@H](c2ccc(CO)cc2)N1C1CCCCC1,1.16,0.936,0.339,0.324,0.633,0.899,0.295 (inactive),0.36,1.22,0.981 (inactive),-0.0886,-0.359 (inactive),0.836 (inactive),0.231 (inactive),0.292 (inactive),-0.206 (inactive),0.497 (inactive),0.274 (inactive),0.906,-0.142
Cc1ccccc1C(O)C1C=CC2C(=O)N(c3ccccc3)C(=O)C2N1Nc1ccc(C#N)cc1 (stereo not given),0.916,-0.175,2.03,-0.113,0.0872,0.258,-1.55 (inactive),-0.472,0.99,0.682 (inactive),-0.709,-0.257 (inactive),0.132 (inactive),0.513 (inactive),1.26 (inactive),0.302 (inactive),0.493 (inactive),0.0888 (inactive),-0.0953,0.198
CCOC(=O)C[C@H]1[C@H](OC(=O)Cc2ccc3c(c2)OCO3)[C@@H](NC(=O)c2ccc3ccccc3c2)c2cc(OCCCO)ccc2N1C(=O)Cc1ccc(OC)cc1,1.55,1.08,1.56,0.956,0.41,1.66,-0.14 (inactive),-0.384,-1.1,-0.654 (inactive),0.329,-0.566 (inactive),-0.162 (inactive),-1.09 (inactive),0.0642 (inactive),-1.66 (inactive),0.37 (inactive),1.11 (inactive),0.202,-0.0151
COC(=O)c1ccc(C#CC(NP(=O)(c2ccccc2)c2ccccc2)c2ccccc2)cc1 (stereo not given),-0.341,-0.0724,0.428,-3.15,-3.5,-0.798,-0.174 (inactive),-0.352,-1.3,-0.491 (inactive),-0.0848,0.441 (inactive),0.693 (inactive),-3.37 (inactive),0.231 (inactive),0.919 (inactive),0.37 (inactive),0.369 (inactive),1.26,0.063
C#CCNC(/C=C/c1ccccc1)CO (stereo not given),-0.165,-0.239,-0.624,-0.295,-0.987,-1.02,0.308 (inactive),0.38,-0.323,0.234 (inactive),-0.316,0.668 (inactive),-0.498 (inactive),0.657 (inactive),0.449 (inactive),1.62 (inactive),0.238 (inactive),0.188 (inactive),-0.153,0.0338
CC(C)C[C@@H]1NC(=O)[C@H](CC(C)C)NC(=O)[C@@]23C(=O)N[C@@H](Cc4ccccc4)C2[C@H](C)[C@@]2(C)O[C@H]2C3/C=C/CC/C=C/CNC1=O (stereo not given in full),-0.422,1.31,-0.766,-1.66,-2.04,2.33,-0.141 (inactive),-0.366,0.19,1 (inactive),-0.0096,-0.737 (inactive),0.229 (inactive),-0.744 (inactive),0.179 (inactive),0.569 (inactive),0.794 (inactive),-0.103 (inactive),0.0441,-0.02
COC(=O)[C@@]1(Cc2ccccc2N=[N+]=[N-])N=C(c2ccc(OCCCO)cc2)O[C@H]1c1ccccc1CN=[N+]=[N-],-2.82,0.128,-5.51,-3.55,-3.96,-1.98,1.69 (inactive),-0.822,-2.91,-3.26 (inactive),-4.57,1.16 (inactive),-8.21 (active),0.648 (inactive),0.383 (inactive),0.992 (inactive),0.23 (inactive),0.887 (inactive),-7,0.264
Cc1ccc(N2C(=O)c3ccccc3[C@](C)(C(=O)NCC(C)C)[C@@H]2c2ccc(CO)cc2)nc1,-0.535,-0.672,-0.712,-0.359,0.256,-0.481,-0.74 (inactive),-0.0498,-0.634,0.606 (inactive),0.1,0.726 (inactive),-0.558 (inactive),1.08 (inactive),0.14 (inactive),1.42 (inactive),0.401 (inactive),-0.247 (inactive),-0.481,-0.0095
C=C(CCCC)/C(=C/C[C@@H](OC(=O)c1ccncc1)c1ccc(CO)o1)c1cnc2ccccc2c1,1.18,0.282,-0.284,-2.48,-1.18,-0.526,-0.586 (inactive),-0.287,1,-0.0271 (inactive),-0.0346,-1.95 (inactive),0.82 (inactive),-7.54 (inactive),0.154 (inactive),-0.27 (inactive),0.698 (inactive),0.29 (inactive),0.501,0.451
COC(=O)C[C@H]1O[C@]2(C(=O)N(Cc3ccccc3)c3ccc(I)cc32)[C@@H](C)[C@@H]1[Si](C)(C)c1ccc(OC)cc1,-0.344,1.02,0.638,-0.077,-1.22,2.66,-1.07 (inactive),-0.226,0.211,-0.923 (inactive),-0.583,-2.01 (inactive),-0.146 (inactive),0.94 (inactive),-0.435 (inactive),0.765 (inactive),-0.493 (inactive),-0.598 (inactive),-0.196,-0.211
CO[C@H]1O[C@H](CO)[C@@H](OC(=O)Nc2ccc3c(c2)OCO3)[C@H](OC(=O)Nc2ccccc2)[C@@H]1OC(=O)Nc1ccccc1,-0.279,-0.0955,-1.27,-2,-1.66,-1.17,0.157 (inactive),-0.611,-0.191,-1.57 (inactive),-0.671,-0.328 (inactive),-1.24 (inactive),-0.0612 (inactive),0.345 (inactive),1.13 (inactive),0.399 (inactive),-0.409 (inactive),-0.682,0.319
